Screening results: PubChem, National Center for Advancing Translational Sciences (NCATS)
DT40 TDP1 CPT = qHTS for Inhibitors of human tyrosyl-DNA phosphodiesterase 1 (TDP1): qHTS in cells in presence of CPT | hit rate 12% among 420,000 | Potency, µM (series often up to 46.2 µM), without a hit: at the highest dose activity change, negative = growth inhibition, most hits filed as inhibitors | chicken DT40 Tdp1-/-;hTDP1 cells + 20 nM CPT, ATP luminescence, 48 h; also: % is scaled to controls: 0 for no effect and ±100 for the full control effect; nearly all actives have a fitted effect of over 55% in size
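Cell growth measured by CellTiter-Glo luminescence after a minimum 48 h, 37 C compound exposure with 20 nM CPT in Tdp1-knockout DT40 cells stably expressing hTDP1, seeded 400/well; qHTS titration format.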
HT1080-NT tox = qHTS for induction of synthetic lethality in tumor cells producing 2HG: qHTS for the HT-1080-NT fibrosarcoma cell line; HT-1080-NT fibrosarcoma viability, CellTiter-Glo ATP luminescence, 48 h; Potency, µM (highest dose often 46.1 µM), for inactives: at the highest dose activity, negative = less viability, hits mostly cytotoxic; hit rate 1.6% among 360,000;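 also: NT is the 2HG producing partner of a matched IDH1 knockdown line; 0% = DMSO-treated cells and -100% = media-only wells without cells; nearly all actives have a fitted effect of over 55% in size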
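HT-1080-NT fibrosarcoma cells (2HG-overproducing), 750 cells/well in RPMI with 5% FBS, dosed after 2 h and incubated 48 h at 37C. CellTiter-Glo luminescence normalized to DMSO and no-cell wells; concentration-response curves fitted and classed.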
HepG2 viability = qHTS for Inhibitors of TGF-b: Cytotox Counterscreen; HepG2 CAGA-GFP viability, ATP luminescence, 18 h; Potency, µM (doses to about 46.1 µM), inactives show at the highest dose activity change, negative = cytotoxicity, hits mostly cytotoxic; hit rate 0.76% among 410,000
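CellTiter-Glo luminescence gave cytotoxicity after 18 hours at 37 degrees C. The cells were HepG2 CAGA-GFP in 1% FBS DMEM, stimulated with 500 pg/mL TGF-beta after compound addition. %Activity was normalised to no-cell wells (complete cell-killing) and DMSO (no toxicity), and curves were fitted and classified.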
HT1080 IDH1KD tx = qHTS for induction of synthetic lethality in tumor cells producing 2HG: qHTS for the HT-1080-IDH1KD cell line; HT-1080 IDH1 knockdown viability, ATP luminescence, 48 h; Potency, µM (doses to about 46.1 µM), for inactives: top-dose activity, negative = toxicity, most hits filed as cytotoxic; hit rate 2% among 360,000; AID 686971, 2013;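 also: 0% = DMSO wells and -100% = cell-free medium wells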
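Knockdown cells (IDH1KD HT-1080) received compounds 2 h after plating at 750 cells/well and were kept 48 h at 37 °C in 5% FBS RPMI. A CellTiter-Glo luminescence read gave % activity for curve fitting.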
DT40 TDP1 no CPT = qHTS for Inhibitors of human tyrosyl-DNA phosphodiesterase 1 (TDP1): qHTS in cells in absence of CPT; DT40 Tdp1-/- hTDP1 cells, no CPT, ATP luminescence, 48 h; Potency, µM (top dose mostly 46.2 µM), without a hit: at the top dose activity change, negative = growth inhibition, hits mostly inhibitors; hit rate 15% among 420,000; also: % is scaled to controls: 0 for no effect and ±100 for the full control effect; nearly all actives have a fitted effect of over 55% in size
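Camptothecin absent (DMSO only). Human TDP1-complemented DT40 knockout cells, 400 cells/well, 37 °C for minimum 48 hr; ATP measured via CellTiter-Glo, 30 min dark incubation, luminescence.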
TGFb SMAD3 inh = qHTS for Inhibitors of TGF-b. hit rate 1.2% among 410,000. HepG2 CAGA-GFP TGF-b/SMAD3 reporter, GFP fluorescence, 18 h; TGF-beta stimulated, 500 pg/mL final. Potency, µM (top dose mostly 46.1 µM), for inactives: at the top dose activity, negative = inhibition, most hits filed as inhibitors; also: % is scaled to controls: 0 for no effect and ±100 for the full control effect; nearly all actives have a fitted effect of over 65% in size
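HEPG2 CAGA-GFP reporter cells (1000/well, DMEM with 1% FBS) received compounds, then recombinant TGF-beta at 500 pg/mL final for 18 hours at 37 degrees C. Per-cell GFP summed per well was normalised to unstimulated and stimulated DMSO controls before curve fitting.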
* hit, by the source's call; ? = inconclusive; . = no result given; ! = not active in a repeat; [ ] = remark or other dose. Shown are actives, neighbours in structure and some others; about 17% of the full set was active somewhere. Calls follow the shape of the dose curve; as a rule, active = well fitted curve in the direction sought with a large enough effect; inconclusive = small, poorly fitted or top-dose-only effect, or another doubt; inactive = no such curve, though single readings can be large; an effect the other way counts as inactive or inconclusive. Potency is read from the fitted curve at half-maximal effect.

SMILES	DT40 TDP1 CPT	HT1080-NT tox	HepG2 viability	HT1080 IDH1KD tx	DT40 TDP1 no CPT	TGFb SMAD3 inh
CCOC(=O)c1sc(NC(=O)CSc2nc(C)cc(C)n2)c(C#N)c1C	?	-12.5%	-6.2%	-7.7%	-27.0%	1.0%
O=C1c2ccccc2NC(c2cn[nH]c2-c2ccc(Cl)cc2)N1O (centres undefined)	16.4µM*	?	-21.7%	?	16.4µM*	-13.6%
Nc1c(C(=O)c2ccccc2)sc2nsc(SCCN3CCCC3)c12	?	11.6µM*	-36.0%	23.1µM*	?	33.5%
CC(=O)c1cc(F)c(N2CCN(C(=O)COc3ccccc3F)CC2)cc1C	20.6µM*	-1.7%	2.3%	-0.2%	16.4µM*	0.6%
CCOc1ccc(S(=O)(=O)N(CC(=O)N2CCc3ccccc32)Cc2ccco2)cc1	18.4µM*	0.9%	-13.2%	-13.1%	?	-1.7%
C[C@H](CO)N1C[C@H](C)[C@@H](CN(C)Cc2cccc3c2OCCCO3)OCc2cnnn2CCCC1=O	-36.2%	-0.6%	-2.4%	-2.9%	-6.8%	1.1%
COc1ccc(C(Nc2ccccn2)c2ccc3ccc(C)nc3c2O)cc1C (centres undefined)	?	.	-35.2%	.	?	?
c1ccc(-c2csc3ncnc(N4CCc5ccccc5C4)c23)cc1	?	-9.9%	-16.8%	-5.6%	16.4µM*	?
COc1ccc(C#Cc2c(-c3ccsc3)oc3ccc(-c4cc(OC)c(OC)c(OC)c4)cc23)cc1	-9.1%	-1.7%	4.4%	-2.2%	-9.0%	2.4%
Cc1c(C(=O)OCCOc2ccccc2)[nH]c2c1C(=O)CCC2	14.6µM*	-17.2%	4.8%	-19.3%	23.1µM*	?
COc1ccccc1NC(=O)c1ccccc1NC(=O)c1cccs1	23.1µM*	0.0%	-9.0%	-8.7%	?	7.7%
COC(=O)c1cc(=O)c2ccc(OC)cc2o1	-2.0%	6.4%	-2.3%	0.5%	1.1%	10.8%
COc1ccc(C(=O)OCc2cc(=O)n3nc(C4CC4)sc3n2)cc1OC	-18.5%	.	-6.5%	.	-15.1%	0.8%
CCN1CC(CN(C)Cc2cn(-c3ccc(C)cc3)nc2-c2cccc(C)c2)CC1=O (centres undefined)	?	-23.8%	-27.7%	-14.2%	14.6µM*	?
O=C(CSc1nc2ccccc2nc1Cc1ccc(Cl)cc1)N1CCN(c2ccccc2)CC1	-9.2%	.	-24.4%	.	?	-8.0%
CCN(CC)c1ccc(C(=O)NCc2nc3cccnc3n2Cc2ccc(C)cc2)cc1	18.4µM*	.	-30.4%	.	14.6µM*	?
COc1cc2c(cc1NC(=O)CSc1nc3cc(Cl)ccc3s1)oc1ccccc12	?	6.6%	0.1%	2.6%	11.6µM*	1.8%
O=[N+]([O-])c1ccc(C(O)C(CO)NC(=S)Nc2ccccc2)cc1 (centres undefined)	16.4µM*	-8.6%	6.3%	-1.5%	?	8.9%
N=C(N1CCCc2ccccc21)N1CCCc2ccccc21	16.4µM*	?	-0.7%	?	20.6µM*	2.3%
CC(C)C1C(=O)N(Cc2cn(Cc3ccco3)nn2)CCS(=O)(=O)N1Cc1ccc(-c2ccc(F)nc2)cc1 (centres undefined)	-8.3%	-5.9%	-18.4%	-1.4%	-19.8%	3.8%
CCCCCCCCCCCCCCCC[n+]1ccc(CC(O)c2c(C)[nH]c3ccccc23)c2ccccc21 (centres undefined)	1.58µM*	.	8.91µM*	.	1.26µM*	?
COc1cc(OC)cc(-c2sc3ccc(OC)cc3c2C#CC2(N)CCCCC2)c1	?	?	-114.5%	?	14.6µM*	?
CCOC(=O)c1c(NC(=O)COc2ccccc2)sc2c1CC(C)(C)NC2(C)C	?	-0.1%	12.0%	9.1%	16.4µM*	5.2%
N#Cc1ccc(NC(=O)COC(=O)CCc2nc3ccccc3c(=O)[nH]2)cc1	-0.9%	12.4%	-3.6%	13.3%	-13.1%	-27.8%
N#Cc1cccc(NC(=O)N2CC[C@@]3(CCCN(C(=O)c4ccncc4)C3)C2)c1	7.4%	.	.	.	0.2%	.
SMILES	DT40 TDP1 CPT	HT1080-NT tox	HepG2 viability	HT1080 IDH1KD tx	DT40 TDP1 no CPT	TGFb SMAD3 inh
CCCCCCCCCCOCC(O)CN (centres undefined)	6.68µM*	.	.	.	6.68µM*	.
CCOc1ccc(C2CC(=O)c3c([nH]c(C(=O)OCCOc4ccccc4)c3C)C2)cc1 (centres undefined)	13µM*	.	-24.9%	.	14.6µM*	-15.7%
Cc1cc(NC(=O)COC(=O)c2oc3c(Cl)cccc3c2C)no1	-21.4%	0.7%	2.9%	1.8%	-12.5%	5.4%
COC(=O)N1CCC2(CC1)CN(c1ccc(-c3ccccc3)cc1)C2	5.7%	.	.	.	-22.7%	.
O=Nc1c(O)n(Cc2ccc(Cl)cc2)c2ccccc12	7.4%	?	-57.3%	?	-25.5%	-14.7%
CCS(=O)(=O)N1CCC2(CC1)OC(=O)C(C)=C2C(=O)NCc1ccc(OC)c(OC)c1	-13.6%	.	-15.8%	.	-25.5%	-2.5%
Cc1cn([C@H]2C[C@H](O)[C@@H](CCC(=O)NCC(c3ccccc3)c3ccccc3)O2)c(=O)[nH]c1=O	-2.4%	7.4%	3.5%	13.0%	16.4%	?
O=C(c1cc(Cl)ccc1OCc1ccccc1)N1CCOCC1	-8.4%	0.8%	-8.3%	-0.2%	-2.7%	-1.0%
CS(=O)(=O)N(CC(=O)NCc1ccco1)c1ccc(Cl)c(C(F)(F)F)c1	?	15.6%	2.3%	3.4%	?	?
COc1c(Cl)cnn(-c2ccc(C)cc2)c1=O	?	10.9%	8.0%	-23.3%	16.4µM*	-3.2%
CC(C)c1ccc(NC(=O)CCS(=O)(=O)c2cccc3nonc23)cc1	16.4µM*!	-7.4%	-9.8%	-5.1%	23.1µM*	-22.4%
CCOC(=O)c1cccc(NS(=O)(=O)c2ccc3[nH]c4c(c3c2)CCCC4)c1	23.1µM*	.	-53.5%	.	?	14.1µM*
CCc1ccc(C(c2ccccc2)c2c[nH]c3ccc(C)cc23)s1 (centres undefined)	?	.	-36.1%	.	16.4µM*	?
CCc1ccc(-c2cc(C)no2)cc1S(=O)(=O)N1CCC(C)CC1	?	2.9%	-9.0%	-17.4%	23.1µM*	-4.0%
CC(=O)c1sc(NC(=O)C(C)C)nc1C	-0.4%	7.2%	-16.0%	10.8%	-20.7%	14.2%
